For 21 compounds, outcome and AC50 results are on record in PubChem BioAssay (EPA / NIEHS).

As usually defined, the AC50 is the concentration giving half of the maximal activity seen.

Assay [1] has as its target Estrogen receptor (Homo sapiens) (UniProt P03372). As to the kind of experiment: CCTE_Deisenroth_AIME_384WELL_LUC_Active: CCTE's 384-well Estrogen Receptor Transactivation Assay with AIME metabolic competence (ERTA luciferase; metabolism positive), Deisenroth Lab (AID 2284030). The gist of the method:
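Readout: bioluminescent luciferase induction in VM7Luc4E2 cells 24 hour after receiving medium from a 2 h rat hepatic S9 (induced, alginate microsphere) metabolism step. Concentrations 0.002 - 200 uM; activity scaled to 17beta-estradiol positive control.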

The nature of assay [2]: CCTE_Deisenroth_AIME_384WELL_CTox_Active: Cytotoxicity Assessment (CTOX) in CCTE's 384-well Estrogen Receptor Transactivation Assay with AIME metabolic competence (metabolism positive), Deisenroth Lab (AID 2284037).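 Further: chemicals first conditioned 2 h by alginate-bound induced rat liver S9 before cells; activity means signal loss indicating cell death.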 The gist of the method:
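Chemicals pre-incubated 2 hours with alginate-immobilised phenobarbital/beta-naphthoflavone-induced male Sprague Dawley rat liver S9, then conditioned medium applied 24 hour to VM7Luc4E2 cells. Viability by fluorogenic protease substrate; 10-point series 0.002 - 200 uM.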

Assay [3] can be described thus: CCTE_Deisenroth_AIME_384WELL_CTox_Inactive: Cytotoxicity Assessment (CTOX) in CCTE's 384-well Estrogen Receptor Transactivation Assay without AIME metabolic competence (metabolism negative), Deisenroth Lab (AID 2284039).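 Further: cell viability via live-cell protease substrate cleaved to fluorescent probe; cells exposed 24 h to medium preincubated 2 h with alginate-water beads without S9; loss of fluorescence signal means loss of viability.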 The method in brief:
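Fluorescent protease-substrate viability readout after 24 h exposure of VM7Luc4E2 cells to conditioned medium. Chemicals (0.002–200 uM) first sat 2 h over alginate-water beads, no S9. Data fitted bidirectionally, loss of signal meaning viability loss.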

The target in assay [4] is Estrogen receptor (Homo sapiens) (UniProt P03372). As to the kind of experiment: CCTE_Deisenroth_AIME_384WELL_LUC_Shift: CCTE's 384-well Estrogen Receptor Transactivation Assay with AIME metabolic competence data shift (ERTA luciferase; difference in metabolism positive and negative), Deisenroth Lab (AID 2284041; active means hit-call score of the fitted dose curve at least 0.9, where 1 is the maximum; inactive means score below 0.9;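 further: shift is response with S9 minus without S9 so positive means metabolism raised ER signal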). The method in brief:
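Chemicals (0.002–200 uM, 10 points) pre-incubated 2 h with alginate-encapsulated induced male Sprague Dawley rat liver S9 or S9-free, then medium applied 24 h to VM7Luc4E2 cells; luciferase. Endpoint is per-concentration difference, S9-positive minus negative.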

The nature of assay [5]: CCTE_Shafer_MEA_dev_firing_rate_mean: CCTE's Neural Network Formation Assay for Mean Firing Rate, Shafer Lab (AID 2284031; active means hit-call score of the fitted dose curve at least 0.9, where 1 is the maximum; inactive means score below 0.9). The gist of the method: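 Spike frequency (spikes/recording length, averaged over active electrodes) was recorded on days 5, 7, 9 and 12 and collapsed to AUC; rat cortical cultures received compound continuously over 12 days of network development.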

Assay [6] in a line: CCTE_Shafer_MEA_dev_per_burst_spike_percent: CCTE's Neural Network Formation Assay for Percent of Spikes in a Burst, Shafer Lab (AID 2284032; active means hit-call score of the fitted dose curve at least 0.9, where 1 is the maximum; inactive means score below 0.9). The gist of the method:
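Value is trapezoidal AUC over recordings on days 5, 7, 9 and 12 of the well-mean fraction of spikes falling in single-electrode bursts; rat cortical cultures exposed continuously from plating, treatment renewed DIV 5 and 9, fitted downward against DMSO.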

Assay [7] is described as follows: CCTE_Shafer_MEA_dev_active_electrodes_number: CCTE's Neural Network Formation Assay for Number of Active Electrodes, Shafer Lab (AID 2284040). The method in brief: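 Counts electrodes per well firing at least 5 spikes/min, recorded on days 5, 7, 9 and 12 in rat cortical cultures dosed continuously from plating (treatment refreshed DIV 5, 9). Value is the area under the curve over recordings, fitted downward relative to DMSO.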

The nature of assay [8]: CCTE_Shafer_MEA_dev_burst_rate: CCTE's Neural Network Formation Assay for Burst Rate, Shafer Lab (AID 2284042; active means hit-call score of the fitted dose curve at least 0.9, where 1 is the maximum; inactive means score below 0.9). The gist of the method:
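Exposure ran continuously over 12 days of network development in rat cortical cultures, with compound refreshed during full media changes on DIV 5 and 9. Single-electrode bursts per recording time, well-mean over active electrodes, trapezoidal AUC across days 5–12, fitted downward relative to DMSO.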

The nature of assay [9]: CCTE_Shafer_MEA_dev_bursting_electrodes_number: CCTE's Neural Network Formation Assay for Number of Bursting Electrodes, Shafer Lab (AID 2284043).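 On AC50: potency is for loss of bursting electrodes relative to DMSO.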 The method in brief: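 Rat cortical primary neurons, 48-well MEA, 16 electrodes/well; dosing DIV 0–12, re-dosed with full media change DIV 5, 9. Recordings DIV 5/7/9/12, AxIS adaptive spike detector; bursting electrode = ≥1 burst/2 min. AUC across days; loss of signal vs DMSO.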

The nature of assay [10]: CCTE_Shafer_MEA_dev_per_burst_interspike_interval: CCTE's Neural Network Formation Assay for Burst Interspike Interval, Shafer Lab (AID 2284044; active means hit-call score of the fitted dose curve at least 0.9, where 1 is the maximum; inactive means score below 0.9). The method in brief: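 Readout is the average time between spikes inside single-electrode bursts, taken as a well mean across bursting electrodes. Cortical neurons from rat developed networks on MEA plates under continuous 12-day exposure; recordings on days 5, 7, 9 and 12 were integrated by trapezoidal AUC.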

A short description of assay [11]: CCTE_Shafer_MEA_dev_burst_duration_mean: CCTE's Neural Network Formation Assay for Mean Burst Duration, Shafer Lab (AID 2284045; active means hit-call score of the fitted dose curve at least 0.9, where 1 is the maximum; inactive means score below 0.9). The method in brief: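 Rat cortical cultures, 1.5 x 10^5 cells/well with laminin drop; continuous dosing days 0–12, media plus treatment refreshed DIV 5, 9. AxIS adaptive spike detection; mean single-electrode burst duration, AUC over four recordings, negative direction vs DMSO.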

Molecules are shown by their SMILES. Results filed as inconclusive are left out. Calls of active or inactive are those of the source. How the source made its calls, unless noted: active means hit-call score of the fitted dose curve at least 0.9, where 1 is the maximum; inconclusive means response in the unintended direction; inactive means score below 0.9.

Sequence of Estrogen receptor (Homo sapiens) (P03372 whole entry, looked up): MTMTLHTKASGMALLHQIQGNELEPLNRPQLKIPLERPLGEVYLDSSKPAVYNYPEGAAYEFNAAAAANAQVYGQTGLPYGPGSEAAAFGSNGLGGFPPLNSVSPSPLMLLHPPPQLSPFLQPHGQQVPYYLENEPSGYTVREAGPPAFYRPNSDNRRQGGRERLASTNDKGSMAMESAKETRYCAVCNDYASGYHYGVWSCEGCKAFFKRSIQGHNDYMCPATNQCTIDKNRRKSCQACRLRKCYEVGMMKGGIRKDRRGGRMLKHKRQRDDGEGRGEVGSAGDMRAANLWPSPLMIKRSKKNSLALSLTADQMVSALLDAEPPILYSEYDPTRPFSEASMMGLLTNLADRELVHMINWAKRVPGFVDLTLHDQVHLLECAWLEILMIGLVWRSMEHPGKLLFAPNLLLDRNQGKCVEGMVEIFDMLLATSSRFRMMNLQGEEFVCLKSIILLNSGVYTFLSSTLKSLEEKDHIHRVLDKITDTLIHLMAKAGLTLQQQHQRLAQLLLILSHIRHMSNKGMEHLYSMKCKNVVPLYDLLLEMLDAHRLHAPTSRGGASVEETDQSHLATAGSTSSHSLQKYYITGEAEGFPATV

For `Cc1cccc(O)c1`, the compound was called inactive in [1], in [2], in [3] and in [4].

On to `O=C(OCc1ccccc1)c1ccccc1O`, for which the compound was classed as inactive in assay [1] and in assay [2]. In addition, in assay [4], the AC50 was 37.2 µM (active).

For the compound `N#CCCNCCC#N`, the outcome in assay [5], in assay [6], in assay [7], in [8], in [9] and in assay [10] was inactive. Further, the result in assay [11] was inactive.

In the case of `CC(C)Cc1ccc(C(C)C(=O)O)cc1` (stereo not given), the result in assay [5], in [6], in assay [7], in assay [8], in [10] and in [11] was inactive. The AC50 in assay [9] is 2.98 µM (active).

In the case of `CCCCCCCCOC(=O)c1ccc(O)cc1`, in [1], the call was inactive. Moreover, in assay [4], the AC50 was 36.3 µM (active).

Consider `O=C1OC2(c3ccc(O)cc3Oc3cc(O)ccc32)c2ccccc21`, for which the outcome in assay [4] was inactive.

`CCCCOCCOCCOCCO`: the outcome in assay [1] and in assay [4] was inactive.

Regarding `CCCC[N+](C)(CCCC)CCCC`, the compound was classed as inactive in assay [1], in [3] and in [4].

For `CCCCC(CC)COC(=O)COc1ccc(Cl)cc1C` (stereo not given), the result in assay [5], in assay [6], in assay [7], in assay [8], in [9] and in assay [10] was inactive. For the same compound, the compound was classed as inactive in [11].

In the case of `CCCO`, the result in [1] and in assay [4] was inactive.

On to `CCCCCCCCCCCCOCCOS(=O)(=O)O`, for which the AC50 in assay [2] is 147 µM (active); in assay [3] it was 107 µM (active). In addition, the outcome in assay [4] was inactive.

In the case of `CCCC1CCC(=O)CC1`, the result in assay [1] and in assay [4] was inactive.

Turning to `CC(C)(C)C1CCC(O)CC1` (stereo not given), the result in assay [1], in [2] and in assay [4] was inactive.

In the case of `CC(=O)c1ccc2ccccc2c1`, in assay [1], the AC50 is 74.9 µM (active). Besides, the result in assay [2] and in assay [4] was inactive.

For `CC(=O)CC(=O)N(C)C`, the outcome in assay [1], in assay [2], in assay [3] and in assay [4] was inactive.

For the compound `CN(C)C(=O)Nc1ccccc1`, the call in assay [1], in assay [3] and in [4] was inactive.

Regarding `CCC(C)COC(=O)CC(C)C` (stereo not given), the compound was classed as inactive in assay [1], in assay [2] and in assay [4].

For the compound `CC(=O)Oc1c(C)c(C)c2c(c1C)CC[C@@](C)(CCC[C@H](C)CCC[C@H](C)CCCC(C)C)O2`, the call in assay [1], in assay [2] and in assay [4] was inactive.

On to `C=CC(C)CCCC(C)(C)O` (stereo not given), for which the call in assay [1], in assay [3] and in assay [4] was inactive.

Take `COc1ccc2[nH]cc(CCNC(C)=O)c2c1`: the compound was classed as inactive in assay [1], in assay [2] and in assay [4].

Consider `[O-]/[N+](=N\O)c1ccccc1`, for which the values for the concentration at half-maximal activity (AC50) in assay [1] and in [4] were 72.8 µM (active) and 81 µM (active), respectively.
